PubChem BioAssay (NCI)
About 79,000 compounds went through this panel and 15% of them were active in at least one assay; those are over-represented in the sample as a whole. Values without a mark were called inactive. The source made the active and inactive calls. Cut-off read from the data, not from the text of the source: active = growth inhibition above about 70%; inactive = the rest.

Columns and labels:
[1] = NCI Yeast Anticancer Drug Screen. Data for the rad50 strain (AID 155);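 note: 0% = growth of vehicle-only cultures of the same strain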; conditions: S. cerevisiae rad50 strain growth inhibition; at 50.0 µM; stronger effect = higher value
Summary of the method: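 Yeast carrying a defined DNA repair defect were exposed to test compounds, and growth was compared with vehicle-treated controls to give percent inhibition.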

[2] = NCI Yeast Anticancer Drug Screen. Data for the mec2-1 strain (AID 157); conditions: S. cerevisiae mec2-1 strain, at 50.0 µM, stronger effect = higher value
Summary of the method: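 Compounds were applied to mec2-1 yeast cells. Their growth was then compared with that of vehicle-treated cultures to give growth inhibition.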

[3] = NCI Yeast Anticancer Drug Screen. Data for the sgs1 mgt1 strain (AID 161);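 note: 0% = growth of cultures given vehicle only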; conditions: S. cerevisiae sgs1 mgt1 strain, at 50.0 µM, stronger effect = higher value
Summary of the method: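 This yeast growth screen uses a strain with defined DNA-repair lesions; compound-treated growth is compared with vehicle-treated growth.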

[4] = NCI Yeast Anticancer Drug Screen. Data for the cln2 rad14 strain (AID 165);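 note: 0% = growth equal to vehicle treated cultures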; conditions: S. cerevisiae cln2 rad14 strain, at 50.0 µM, stronger effect = higher value
Summary of the method: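 Strain: cln2 rad14 yeast, altered in cell cycle control and DNA damage repair. Read-out: growth inhibition vs vehicle.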

[5] = NCI Yeast Anticancer Drug Screen. Data for the bub3 strain (AID 167); conditions: S. cerevisiae bub3 mutant strain, at 50.0 µM, stronger effect = higher value
Summary of the method: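 Compounds were applied to a genetically altered yeast strain carrying a cell-cycle control defect. Growth inhibition was scored against vehicle-treated controls.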

[6] = NCI Yeast Anticancer Drug Screen. Data for the mlh1 rad18 strain (AID 175); conditions: S. cerevisiae mlh1 rad18 strain growth inhibition; at 50.0 µM; stronger effect = higher value
Summary of the method: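 A repair-deficient yeast strain is exposed to test compound, and growth is scored relative to vehicle-treated controls.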

| SMILES | growth inhibition [1] | growth inhibition [2] | growth inhibition [3] | growth inhibition [4] | growth inhibition [5] | growth inhibition [6] |
| --- | --- | --- | --- | --- | --- | --- |
| O=c1ccc2c(-c3ccccc3O)c3ccc(O)cc3oc-2c1 | 91.8% (active) | 78.4% (active) | 85% (active) | 86.9% (active) | 88.5% (active) | 95.5% (active) |
| CCNS(=O)(=O)c1ccccc1 | -8.55% | -29.2% | -2.7% | 5.9% | -1.95% | 14.7% |
| NC(=O)NC(=O)/C=C/C(=O)O | 3.75% | -12.9% | -4.15% | -12.4% | 9.7% | -3.2% |
| Cn1c(SCc2ccc(F)cc2)nnc1C12CC3CC(CC(C3)C1)C2 | -32.2% | -12.2% | -22.6% | -1.95% | -17.4% | -48.1% |
| O=C1c2sccc2[C@H](NC(=O)C(F)(F)F)[C@@H]1Cl | 4.5% | 3.45% | 1.1% | 25.1% | 7.25% | 18.6% |
| COc1cccc(NC(=O)C(=O)C2C=CCS2(=O)=O)c1 (centres undefined) | 0.4% | -0.65% | -31.4% | -6.6% | -28.3% | -13% |
| O=C(O)c1cc(=O)[nH]c(=S)[nH]1 | -18.6% | 5.65% | -19.5% | 8.05% | -9.25% | -15.6% |
| N#CCN1c2ccccc2CCC1Cl (centres undefined) | -10.9% | -17.6% | -5.05% | -7.45% | 11.2% | 12.4% |
| CCOP(=O)(OCC)c1c(C(=O)OC)cc(=O)[nH]c1-c1ccc(C)cc1 | 44.9% | 23.4% | 40% | 25.2% | 53.7% | 61.3% |
| CCOc1cccc(C=Nc2ccccc2SSc2ccccc2N=Cc2cccc(OCC)c2O)c1O | 42.2% | 18.6% | 61.5% | 2.85% | 68.6% | 68.5% |
| Cc1nn(C(=O)c2ccc(Cl)cc2)c2c1C(c1ccc(O)cc1)SC(N)=N2 (centres undefined) | -33% | -49.1% | -43.7% | -26.8% | -23.9% | -31.2% |
| O=C(Nc1ccc(S(=O)(=O)N2CCCCC2)cc1)Oc1ccccc1C(=O)O | 26.4% | -4.5% | 3.15% | 16.1% | -1.65% | 4.8% |
| Cc1cc(C)c(NC(=O)Nc2cccc(F)c2)c(C)c1 | 20.8% | 11% | 13.2% | 19.2% | 23.4% | 13.3% |
| CC(=O)CCc1ccc(OC(=O)C(Cl)Cl)cc1 | 27% | 12.1% | 18.7% | 13.8% | 13.9% | 29.6% |
| Nc1cn(C2CC(O)C(CO)O2)c(=O)[nH]c1=O (centres undefined) | 0% | -1.9% | -2.5% | 1% | -4.4% | -9.05% |
| COC(=O)CC[C@@H](NC(=O)C(C)NC(=O)COC1C(O)C(COC(=O)CCCCCCCCCCNC(=O)c2ccc([N+](=O)[O-])c3[nH]c4cc(Br)ccc4c(=O)c23)OC(OCc2ccccc2)C1NC(C)=O)C(N)=O (some centres undefined) | -14.5% | -10.7% | -17.6% | 1.5% | -5.75% | -16.6% |
| O=[N+]([O-])c1cccnc1Sc1nc2ccccc2[nH]1 | 20.2% | 17.9% | 25.5% | -20.5% | 21.8% | 6.2% |
| CCOC(=O)/C=C/c1nc(C(=O)OCC)c(C)c(=O)[nH]1 | -0.55% | 8.3% | 22% | 7% | 1.25% | -24.1% |
| CCCCCCNC(=O)CCC(NC(=O)c1ccc(N(C)Cc2cnc3nc(N)nc(N)c3n2)cc1)C(=O)NCCCCCC (centres undefined) | 18.2% | 17.1% | 19.1% | 19.9% | 25.4% | 28.2% |
